A short description of assay [1]: qHTS profiling of the MIPE4 collection as inhibitors of Plasmodium falciparum (3D7) proliferation (AID 743344).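 Note: scaled between DMSO vehicle wells and 0.29 µM artemisinin as full inhibition.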 The conditions noted are these: P. falciparum 3D7 in erythrocytes, SYBR Green DNA fluorescence, 72 h; at 28.5 µM unless noted. The gist of the method: (§1)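 Erythrocytes infected with P. falciparum (0.3% parasitemia, 2.5% hematocrit) incubated with compounds 72 h at 37 C, 5% CO2. Lysis with saponin/Triton buffer containing SYBR Green I, overnight at room temperature in the dark; DNA fluorescence (485/535 nm) normalised to 0.29 uM artemisinin and DMSO.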

A short description of assay [2]: qHTS profiling of the MIPE4 collection as inhibitors of Plasmodium falciparum (DD2) proliferation (AID 743345). The conditions noted are these: P. falciparum Dd2 in erythrocytes, SYBR Green DNA, 72 h; at 28.5 µM unless noted. In short, it runs like this: as §1
(qHTS replaces the single test concentration by a dilution series.)

Turning to `C[C@H](NC(=O)C(C#N)=Cc1cccc(Br)n1)c1ccccc1`, in assay [1], the parasite growth, % of DMSO control was 59.1%. Moreover, in assay [2], the parasite growth remaining, % of DMSO control (lower = more inhibition) came to 86.2%.
With `COc1cccc2c1C(=O)c1c(O)c3c(c(O)c1C2=O)C[C@@](O)(C(=O)CO)C[C@@H]3O[C@H]1C[C@H](N)[C@H](OC2CCCCO2)[C@H](C)O1` (some centres not stated), the parasite growth, % of DMSO control in assay [1] stood at 5.43%. This molecule also showed a parasite growth remaining, % of DMSO control (lower = more inhibition) in assay [2] of 7.89%.
The like results for `CC(C)c1cnn2c(NCc3ccccc3)cc(NCCCCCCN)nc12` were, in that order, 6.96% and 12.1%.
In turn, `Nc1nc2c(c(=O)[nH]1)N(C=O)[C@H](CNc1ccc(C(=O)N[C@@H](CCC(=O)O)C(=O)O)cc1)CN2` had a parasite growth, % of DMSO control in assay [1] of 106%. The molecule also registered a parasite growth remaining, % of DMSO control (lower = more inhibition) in assay [2] of 96.2%.
In the case of `Nc1cccc2c1C(=O)N(C1CCC(=O)NC1=O)C2=O` (configuration not stated), the parasite growth, % of DMSO control in assay [1] is 97.4%. In assay [2], the parasite growth remaining, % of DMSO control (lower = more inhibition) was 95.1%.
Taken in the same sequence, the figures for `C=CCNC1=C2C[C@@H](C)C[C@H](OC)[C@@H](O)[C@@H](C)C=C(C)[C@H](OC(N)=O)[C@@H](OC)C=CC=C(C)C(=O)NC(=CC1=O)C2=O` were 5.05% and 7.22%.
`COC(=O)C=CC(=O)OC` had a parasite growth, % of DMSO control in assay [1] of 76.2%. In assay [2], this molecule came in with a parasite growth remaining, % of DMSO control (lower = more inhibition) of 97.5%.
`CN1CCc2c(c3ccccc3n2Cc2ccc(C(=O)NO)cc2)C1`: the parasite growth, % of DMSO control in assay [1] amounted to 5.11%. This molecule had a parasite growth remaining, % of DMSO control (lower = more inhibition) in assay [2] of 12.1%.
Taken in the same sequence, the figures for `COC(=O)[C@@H]1[C@H]2C[C@@H]3c4[nH]c5ccccc5c4CCN3C[C@@H]2CC[C@@H]1O` were 79.9% and 93.2%.
Taken in the same sequence, the figures for `CCOC(=O)N1CCN([N+]([O-])=NOc2ccc([N+](=O)[O-])cc2[N+](=O)[O-])CC1` were 67.7% and 83%.
Taken in the same sequence, the figures for `OCCNC1CCCc2c1[nH]c1ccc(-c3ccccc3)cc21` (configuration not stated) were 7.39% and 15.7%.
In turn, `CCN(CC)CCCCNc1ncc2c(n1)N(C)C(=O)N(c1c(Cl)c(OC)cc(OC)c1Cl)C2` showed a parasite growth, % of DMSO control in assay [1] of 25.2%. This molecule also yielded a parasite growth remaining, % of DMSO control (lower = more inhibition) in assay [2] of 17.7%.
In assay [1], `CCc1c(O)cc(O)c(C(=O)c2ccc(OCCN3CCOCC3)c(OC)c2)c1CC(=O)N(CCOC)CCOC` showed a parasite growth, % of DMSO control of 4.87%. The same molecule displayed a parasite growth remaining, % of DMSO control (lower = more inhibition) in assay [2] of 12.7%.
`CCOC(=O)C=C[C@H](C[C@@H]1CCNC1=O)NC(=O)[C@@H](CC(=O)[C@@H](NC(=O)c1cc(C)on1)C(C)C)Cc1ccc(F)cc1`: in assay [1], the parasite growth, % of DMSO control is 22%. The molecule further returned a parasite growth remaining, % of DMSO control (lower = more inhibition) in assay [2] of 98.4%.
Take `C[C@H]1COc2c(N3CCN(C)CC3)c(F)cc3c(=O)c(C(=O)O)cn1c23`: in assay [1], the parasite growth, % of DMSO control amounted to 49.9%. For the same molecule, the parasite growth remaining, % of DMSO control (lower = more inhibition) in assay [2] is 69.9%.
Taken in the same sequence, the figures for `Cc1cc(Nc2ncc3c(n2)N(C)C(=O)N(c2cc(NC(=O)c4cccc(C(F)(F)F)c4)ccc2C)C3)n(C)n1` were 7.35% and 15.8%.
For the molecule `Cn1cc(-c2cnn3c(N)c(Br)c([C@H]4CCCNC4)nc23)cn1`, the parasite growth, % of DMSO control in assay [1] amounted to 7.85%. In addition, in assay [2], the parasite growth remaining, % of DMSO control (lower = more inhibition) was 10.3%.
Take `NC(=NCCCCCCN=C(N)N=C(N)Nc1ccc(Cl)cc1)N=C(N)Nc1ccc(Cl)cc1`: in assay [1], the parasite growth, % of DMSO control came to 12.4%. The molecule also registered a parasite growth remaining, % of DMSO control (lower = more inhibition) in assay [2] of 6.46%.
`COc1ccc([C@@H]2CNC(=O)C2)cc1OC1CCCC1`: in assay [1], the parasite growth, % of DMSO control worked out at 106%. In assay [2], this molecule registered a parasite growth remaining, % of DMSO control (lower = more inhibition) of 96.4%.
`C=C1C(=O)O[C@H]2[C@@H]1CCC(C)=CCC[C@@]1(C)O[C@@H]21` gave a parasite growth, % of DMSO control in assay [1] of 39.5%. Besides, the parasite growth remaining, % of DMSO control (lower = more inhibition) in assay [2] stood at 75.8%.
Taken in the same sequence, the figures for `O=C(NC1CC1)c1cccc(-c2ccc3c(NC(=O)C4CC4)n[nH]c3c2)c1` were 35.1% and 96.7%.
The like results for `N#CC(=C(N)Sc1ccc(N)cc1)c1ccccc1C(F)(F)F` were, in that order, 24.4% and 69.5%.
Molecule `CCCNC(=O)[C@H]1O[C@H]1C(=O)N[C@H](C(=O)N1CCC[C@@H]1C(=O)OC)C(C)CC` (some centres not stated) yielded a parasite growth, % of DMSO control in assay [1] of 88%. This molecule also showed a parasite growth remaining, % of DMSO control (lower = more inhibition) in assay [2] of 94.3%.
Taken in the same sequence, the figures for `O=C(Nc1cccc(Nc2ncc(Br)c(NCCc3cnc[nH]3)n2)c1)N1CCCC1` were 7.42% and 13.6%.
`COc1cccc2c1C(=O)c1c(O)c3c(c(O)c1C2=O)C[C@@](O)(C(=O)CO)C[C@@H]3O[C@H]1C[C@H](N)[C@@H](O)[C@H](C)O1`: the parasite growth, % of DMSO control in assay [1] turned out to be 3.7%. The molecule further gave a parasite growth remaining, % of DMSO control (lower = more inhibition) in assay [2] of 4.88%.
The like results for `CO[C@@H]1[C@@H](O)[C@H](O)[C@@H](n2c3c(Cl)cccc3c3c4c(c5c6cccc(Cl)c6[nH]c5c32)C(=O)NC4=O)O[C@@H]1CO` were, in that order, 7.5% and 7.89%.
Taken in the same sequence, the figures for `Cn1cnc2c(F)c(Nc3ccc(Br)cc3F)c(C(=O)NOCCO)cc21` were 86.6% and 88%.
Consider `CN(C)CC[C@H](c1ccc(Cl)cc1)c1ccccn1`, for which the parasite growth, % of DMSO control in assay [1] is 94.7%. Further, in assay [2], the parasite growth remaining, % of DMSO control (lower = more inhibition) was 57%.
Taken in the same sequence, the figures for `O=C(NNC(=O)c1ccc(CNS(=O)(=O)c2ccc(F)c(Cl)c2)cc1)c1ccccc1` were 371% and 87.9%.
The molecule `COC[C@H](NC(=O)c1cnc(C)s1)C(=O)N[C@@H](COC)C(=O)N[C@@H](Cc1ccccc1)C(=O)[C@@]1(C)CO1` showed a parasite growth, % of DMSO control in assay [1] of 5.4%. This molecule registered a parasite growth remaining, % of DMSO control (lower = more inhibition) in assay [2] of 7.34%.
Taken in the same sequence, the figures for `O=C(C=Cc1ccc(CN(CCO)CCc2c[nH]c3ccccc23)cc1)NO` were 4.37% and 6.71%.

These data come from PubChem BioAssay (NCATS).
